The entries come from a sample that favours hits as a whole.
VDR inh: Inhibitors of the vitamin D receptor (VDR): qHTS. VDR-SRC2-3 peptide fluorescence polarization, 2 h. Vitamin D3 receptor (Homo sapiens), P11473. Potency, µM, for the others: max response, negative = inhibition, usual class: inhibitors. 400,000 compounds, 0.93% hits; further: on the % scale 0 is the no-effect control and ±100 the full control effect
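Signal is fluorescence polarization, reporting how far test compounds block the interaction of VDR with the SRC2-3 coregulator peptide after a 2 h room-temperature incubation.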
G9a inh: qHTS Assay for Inhibitors of Histone Lysine Methyltransferase G9a; G9a H3K9 monomethylation, AlphaScreen, 2 h; Potency, µM (titrated, usually from 102 µM), without a hit: at the top dose activity, negative = inhibition, hits mostly inhibitors; 350,000 compounds, 8.8% hits; Histone-lysine N-methyltransferase EHMT2 (Homo sapiens), Q96KQ7; further: on the % scale 0 is the no-effect control and ±100 the full control effect; nearly all actives have a fitted effect of over 75% in size
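Quantitative HTS format: methyltransferase activity on a biotin-tagged H3K9 peptide is measured by AlphaScreen, using a rabbit anti-monomethyl-H3K9 antibody with streptavidin donor and anti-IgG acceptor beads. Final levels are 20 nM enzyme, 500 nM peptide, 20 uM SAM; 2 h RT.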
ALOX12 inh: Primary qHTS assay for inhibitors of human arachidonate 12S-lipoxygenase (ALOX12): Round 2; Polyunsaturated fatty acid lipoxygenase ALOX12 (Homo sapiens), P18054; purified 12hLO, xylenol orange hydroperoxide absorbance; Potency, µM (titrated, usually from 108 µM), inactives show top-dose activity change, negative = inhibition, actives largely listed as inhibitors; 580,000 compounds, 1.1% hits; AID 1671190, 2021; further: on the % scale 0 is the no-effect control and ±100 the full control effect
Target sequence (P18054 whole entry, looked up): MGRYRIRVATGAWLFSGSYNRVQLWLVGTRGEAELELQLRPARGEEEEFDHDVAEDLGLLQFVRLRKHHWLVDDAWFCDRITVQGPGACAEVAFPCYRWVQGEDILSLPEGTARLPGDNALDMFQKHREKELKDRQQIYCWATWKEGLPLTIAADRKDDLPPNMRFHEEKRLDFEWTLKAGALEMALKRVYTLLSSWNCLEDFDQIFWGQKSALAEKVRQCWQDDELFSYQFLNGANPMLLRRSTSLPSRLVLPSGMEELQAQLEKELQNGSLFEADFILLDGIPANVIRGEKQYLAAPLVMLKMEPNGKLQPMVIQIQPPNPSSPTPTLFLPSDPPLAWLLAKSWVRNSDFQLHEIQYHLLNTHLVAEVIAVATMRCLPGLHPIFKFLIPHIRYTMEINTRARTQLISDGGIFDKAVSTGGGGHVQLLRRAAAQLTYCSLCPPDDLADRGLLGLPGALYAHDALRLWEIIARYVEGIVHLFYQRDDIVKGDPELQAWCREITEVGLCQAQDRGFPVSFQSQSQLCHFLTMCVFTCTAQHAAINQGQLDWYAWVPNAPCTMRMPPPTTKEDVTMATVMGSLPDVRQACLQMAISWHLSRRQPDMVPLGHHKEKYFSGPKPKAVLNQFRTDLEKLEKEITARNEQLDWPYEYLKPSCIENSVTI
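Purified human 12hLO (150 nM final) in 25 mM Hepes, 0.01% Triton X-100, pH 7.0 was preincubated 15 min at room temperature with compound. Then 40 uM arachidonic acid was added, 30 min. Hydroperoxide was read by Fe-XO absorbance ratio 573/405 nm.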
Sfp PPTase inh: qHTS Assay for Inhibitors of Bacillus subtilis Sfp phosphopantetheinyl transferase (PPTase); 310,000 compounds, 3.5% hits; 4'-phosphopantetheinyl transferase ffp (Bacillus subtilis), Q9F4F7; Potency, µM, for inactives: largest response in the series, negative = inhibition, most hits filed as inhibitors; AID 1490, 2009; Biochemical Sfp PPTase activity, qHTS;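 further: the enzyme is Sfp with the accession as filed and its product quenches rhodamine fluorescence; 0% = enzyme reaction without inhibitor and -100% = no enzyme wells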
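With Hepes-Na pH 7.6 buffer containing 10 mM MgCl2, Sfp (15 nM) modified BHQ-2-YbbR (12.5 uM) using rhodamine-CoA (5 uM). Two reads 30 minutes apart at 525/598 nm yielded each well's rate.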
Glioma ERSR ind: qHTS for Inducers of the Endoplasmic Reticulum Stress Response (ERSR) in Human Glioma: qHTS; Potency, µM, for the others: at the top dose activation, usual class: activators; 420,000 compounds, 0.02% hits; U87-MG GRP78 promoter luciferase reporter, 16 h; further: series mostly up to about 76 µM; % of control where 0% means no effect; nearly all actives have a fitted effect of over 35% in size
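ERSR induction read as luciferase luminescence (Bright-Glo, 10 min at room temperature) in stably transfected human U87-MG glioma cells exposed to compounds for 16 h, using GRP78 as sensor.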
An asterisk follows results filed as active; ? = inconclusive; . = not tested or not shown; [ ] = another dose, or the depositor's remark. The call rests on the fitted dose curve; in most records, active means well fitted curve in the direction sought with a large enough effect; inconclusive means small, poorly fitted or top-dose-only effect, or another doubt; inactive means no such curve, though single readings can be large; an effect the other way counts as inactive or inconclusive. Potency means the concentration at half of the fitted maximal effect.

SMILES	VDR inh	G9a inh	ALOX12 inh	Sfp PPTase inh	Glioma ERSR ind
COc1cccc(NC(=O)Nc2cc(C(=O)NCc3cccc(F)c3)ccc2N2CCOCC2)c1	.	.	-3.2%	.	.
O=C(O)C1=C(Nc2ccccc2)OCC1=O	-16.9%	39.8µM*	?	20.9%	-1.8%
O=C(N/N=C/c1ccccn1)c1ccc(NC(=O)c2ccccc2Cl)cc1	-1.7%	3.3%	0.8%	-12.1%	-2.7%
Oc1ccc(Nc2nc(-c3ccc(F)cc3F)cs2)cc1	.	.	7.94µM*	.	.
COc1cccc(NC(=O)CN(C)C(=O)CSc2ncnc3scc(-c4ccccc4)c23)c1	.	.	-12.9%	.	.
COc1ccccc1Nc1nc(-c2ccc3c(c2)NC(=O)CO3)cs1	3.0%	?	?	-13.1%	-1.6%
O=S1(=O)N[C@@H](Cc2ccccc2)COc2cc(NCCCN3CCOCC3)ccc21	.	.	50.1µM*	.	.
CCN1CCN(Cc2c(C(=O)N/N=C(\C)c3ccc(Cl)cc3)nnn2-c2nonc2N)CC1	8.6%	28.2µM*	?	-0.7%	0.3%
COCCNc1ncnc2ccc(-c3ccccc3C(F)(F)F)cc12	?	3.4%[0.501 µM]	20µM*	56.2µM*	-4.6%
CCCc1csc(N)c1C(=O)OCC	.	.	7.94µM*	.	.
S=c1[nH]nc(-c2ccncc2)n1/N=C/c1cn(-c2ccccc2)nc1-c1ccccc1	7.2%	?	0.0%	14.4%	4.8%
CCn1c2ccccc2c2cc(NC(=O)CNCC3CCCO3)ccc21 (stereo not given)	-4.7%	12.6µM*	-3.7%	-32.3%	-0.9%
O=C(O)c1c[nH]c2ccc(F)cc2c1=O	8.6%	17.8µM*	-18.3%	16.4%	-1.8%
O=C(O)CCCSc1ccc(Cl)cc1	.	.	67.0%	.	.
O=C1C=C(C2CCCCC2)C(=O)c2ccccc21	-15.2%	.	44.7µM*	.	-0.3%
Cc1ccc(C(=O)/C=C/c2ccccc2F)o1	.	.	-4.1%	.	.
Cc1ccc(/C(O)=C2/C(=O)C(=O)N(CCN3CCOCC3)C2c2ccccn2)cc1 (stereo not given)	-16.2%	?	0.0%	56.2µM*	7.5%
COc1ccc2c(c1)c1ncn(Cc3ccc(F)cc3)c(=O)c1n2C	6.3%	22.5%[59 µM]	-0.3%	1.4%	-0.6%
Cc1ccc(-c2nc(C#N)c(N3CCC(C(N)=O)CC3)o2)cc1	17.2%	-6.4%	-13.4%	10.4%	-0.3%
CCCC/C=C/C=C\C=O	.	.	-2.3%[176 µM]	.	.
COC(=O)c1ccc(COc2ccc(/C=N/Nc3nc(C)cc(=O)[nH]3)cc2)cc1	-8.1%	-0.7%[59 µM]	-7.8%	2.4%	5.2%
Cc1ccc(N(Cc2cc(=O)[nH]c3ccccc23)C(=O)C(C)C)c(C)c1	22.0%	?	-8.6%	-10.8%	2.9%
CC(C)(C)c1ccc(O)c(O)c1	13.3%	9.1%[0.501 µM]	35.5µM*	.	-3.4%
O=C1N2CCCC2CN1C1CCN(Cc2cccnc2)CC1 (stereo not given)	.	.	-5.4%[176 µM]	.	.
O=C1C(=O)N(CCN2CCOCC2)C(c2ccccn2)/C1=C(/O)c1ccccc1 (stereo not given)	-18.9%	12.6µM*	-16.5%	56.2µM*	-5.3%
Cc1nc(N)sc1-c1csc(Nc2ccc(Cl)cn2)n1	-23.2%	10µM*	?	20µM*	2.9%
O=C(O)c1ccc(COc2cc(Cl)ccc2Cl)s1	.	.	-2.8%	.	.
COc1ccc(-c2cc(-c3ccccc3)no2)cc1	-8.8%	6.2%[2.33 µM]	12.4%	.	-3.9%
